Laboratory results published in ChEMBL document CHEMBL4513216, “Probing the Open Global Health Chemical Diversity Library for Multistage-Active Starting Points for Next-Generation Antimalarials” (ACS Infect Dis, 2020).
Hit rate of the full screen: of about 69,000 compounds, about 8,600 (12%) showed an effect of 50% or more. Many of the other results were omitted from the sample, so strong results are more common in it than they were.

system: Plasmodium berghei; test: Screen against P. berghei liver stage (PbLuc), transformed with Luciferase, at 10uM; format: functional, HepG2; conditions: tested at 10 uM

Row | SMILES | INHIBITION
1 | Cc1nn(C)c(C)c1-c1nccnc1CC1CCNCC1 | -17.9%
2 | Cc1ccsc1CNC1CCCN(Cc2noc(C3CC3)n2)C1 (configuration not stated) | 31.8%
3 | O=C1N(c2ccsc2)CCC12CCCN(Cc1cccnc1)C2 (configuration not stated) | -18.2%
4 | Cc1nn(C)c(C)c1NC(=O)Nc1cccnc1N1CCCC1 | 54.3%
5 | c1cncc(-n2cnnc2CC2CCNCC2)c1 | 8.08%
6 | COCC(=O)N1CC[C@H]2O[C@@H](C)C[C@H]2C1 | -1.55%
7 | Cc1nc(C)c(CC(=O)NCc2ccccc2F)s1 | 31.3%
8 | CN(Cc1ccco1)C(=O)CN1CCOC(Cn2cccn2)C1 (configuration not stated) | -53.5%
9 | O=C(CN1C[C@@H]2CC[C@H]1CN(Cc1ccccn1)C2)NCc1cccs1 | 51.1%
10 | CCOC(=O)N1CCN(c2nc(NC)c3ccccc3n2)CC1 | 45%
11 | COCCN(CCOC)c1ncc(C#N)cc1Cl | -2.39%
12 | COc1ccccc1-c1nc(C(=O)N(C)C)n2ccncc12 | 30.8%
13 | COCCN1CCC(c2nc3ccc(NC4CCC4)cn3n2)CC1 | 57.5%
14 | CC(C)(Cn1cnc(-c2ccccc2)c1-c1ccco1)N1CCOCC1 | 51.7%
15 | Cc1cccc(CN2C[C@@H]3COC[C@]3(CNC(=O)c3ccsc3)C2)n1 | 39.8%
16 | CN(C)C(=O)c1ccc(C2CCCN2C(=O)c2ccccc2N(C)C)s1 (configuration not stated) | 39.1%
17 | CCN(C)C1COC2(CCN(C(=O)c3ccc(Cl)cc3)CC2)C1 (configuration not stated) | 70.3%
18 | Cc1cc(C)n(CC(=O)N2CCCCC2CCN2CCCC2=O)c(=O)n1 (configuration not stated) | 44.2%
19 | CC(C)(C)c1ncc(C(=O)NCCNC(=O)c2ccco2)s1 | -21.5%
20 | Cc1ccsc1CN(Cc1ncccc1C(=O)O)C1CC1 | 31.9%
21 | C[C@@H]1CN(C(=O)C2(Cn3cccn3)CC2)CC[C@@]1(O)C1CC1 | 24.205%
22 | Cc1nc(C(=O)N2CCCC(c3cccc(-n4ccnc4)n3)C2)co1 (configuration not stated) | 29.6%
23 | CC(C)NC(=O)Nc1ccc(CS(C)(=O)=O)cc1 | 28.3%
24 | CCc1cnc(C)nc1NC1CC(=O)N(CC2CCCCC2)C1 (configuration not stated) | -20.8%
25 | O=C(CN1C(=O)CCNC1=O)N1CCOC(c2ccc(Cl)c(Cl)c2)C1 (configuration not stated) | -52.2%
26 | CNc1cc(C2CCCN2C(=O)CCc2cnn(C)c2C)ccn1 (configuration not stated) | 14.6%

Row | SMILES | INHIBITION
27 | CN1CCC(c2cccc(C(=O)N(C)C)n2)CC1 | 16.5%
28 | CC(C)Nc1nc(N2CCOCC2)nc2c1CN(Cc1ccoc1)CC2 | 55.2%
29 | Cc1cccc(CN2C[C@@H]3OCCN(S(=O)(=O)N(C)C)[C@@H]3C2)c1 | -7.94%
30 | CC(Cn1cccn1)NC(=O)c1cc(C2CC2)nc2c1cnn2C (configuration not stated) | -6.18%
31 | OC(COCc1ccc(Cl)cc1)CN1CC(n2cccn2)C1 (configuration not stated) | -3.6%
32 | CCn1nccc1CNC(=O)C1CCC1 | 21.8%
33 | O=C(NCCCO)Nc1cnc2cc(Cl)ccc2c1O | 54.4%
34 | CCN(Cc1ccoc1)C(=O)NC1CCN(CC2CCCC2)CC1 | 48.5%
35 | COCCN1CCC2(COCCN(Cc3ccc4c(c3)OCO4)C2)C1 (configuration not stated) | 46.7%
36 | CC(=O)Nc1ncc(S(=O)(=O)Nc2cccc(C)c2)s1 | 27.5%
37 | Cc1cc(N2CCN(C(=O)c3cnn(C(C)C)c3)CC2)nc(N)n1 | -2.73%
38 | CCOC(=O)N1CCN(C(=O)c2sc(-c3ccccc3F)nc2C)CC1 | 39.9%
39 | Cc1ncc2c(c1CNC(=O)C1(C)CCCCO1)CCNC2 (configuration not stated) | 36.9%
40 | C[C@H]1C[C@H]2CN(C(=O)CCOc3ccccc3)CC[C@H]2O1 | 27.6%
41 | O=C(NCC(O)c1ccoc1)Nc1cccs1 (configuration not stated) | 19.8%
42 | CN(C)c1ncccc1N(C)C(=O)Cn1cc(-c2ccccc2)nn1 | -0.85%
43 | CCOc1ccccc1CC(=O)N1CCCC(c2ncc[nH]2)C1 (configuration not stated) | 19.7%
44 | CCN1CCC(CNC(=O)C2(c3cccc(C)c3)CC2)C1 (configuration not stated) | 37%
45 | c1cc(-c2cnc(NC3CC3)nc2[C@H]2CCCO2)ccn1 | -12.3%
46 | O=C1NC(C(=O)NCc2cccnc2Oc2ccccc2F)CO1 (configuration not stated) | -12.1%
47 | CCC(CO)N(Cc1cccc(-n2cccn2)c1)Cc1ccccn1 (configuration not stated) | 25.5%
48 | Nc1nnc(SCC(=O)NCC(O)c2ccccc2)s1 (configuration not stated) | -17.2%
49 | O=C(NCc1cncc2c1CCN(Cc1ccoc1)C2)C1CC1 | 5.96%
50 | NC(=O)c1ccc(N2CCN(Cc3ccc(F)cc3Cl)CC2)nn1 | 81.2%
51 | Cc1noc(C)c1CN1CCO[C@H]2[C@H](Oc3ncccc3F)CC[C@@H]21 | 34.4%
52 | CCC1(C)Cc2ccccc2-c2nc(NCCCO)nc(O)c21 (configuration not stated) | 28.4%
